From the supplement of paper PMC11732987, “Enantioselective OTUD7B fragment discovery through chemoproteomics screening and high-throughput optimisation” (Communications Chemistry, 2025)

Biological target: COPS5 (UniProt Q92905)
Assay: log2 ratio of Biotin-Ahx-Ub-VS probe labelling (fragment/DMSO); higher = less target engagement (more negative = stronger competition), active = hit call of the paper (q ≤ 0.05, log2 ratio ≤ -1)
Conditions: compound concentration: 200 uM; treatment time: 3 h
Procedure: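 Competitive ABPP in HEK293T cell lysate. Lysates were treated with each chloroacetamide fragment at 200 µM for 3 h, then with Biotin-Ahx-Ub-VS (0.5 µM, 1 h), NeutrAvidin-enriched and analysed by diaPASEF LC-MS/MS. Protein LFQ was median-normalised; average log2 ratio is fragment/DMSO from an unpaired t-test (n=3 treated, n=44 DMSO). Hits: q ≤ 0.05, log2 ratio ≤ -1, unique peptides ≥ 2.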

Sequence of COPS5 (Q92905 whole entry, looked up, the tested form may be a part): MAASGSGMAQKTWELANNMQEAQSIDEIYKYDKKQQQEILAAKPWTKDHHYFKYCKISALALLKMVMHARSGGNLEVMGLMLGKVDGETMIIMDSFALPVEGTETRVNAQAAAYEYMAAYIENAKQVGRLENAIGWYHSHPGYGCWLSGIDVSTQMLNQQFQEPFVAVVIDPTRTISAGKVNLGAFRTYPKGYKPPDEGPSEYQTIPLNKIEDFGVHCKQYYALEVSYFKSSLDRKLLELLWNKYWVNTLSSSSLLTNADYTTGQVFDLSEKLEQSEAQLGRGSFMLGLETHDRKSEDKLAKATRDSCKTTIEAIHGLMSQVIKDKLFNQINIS

log2 ratio of Biotin-Ahx-Ub-VS probe labelling, inactive:
Cl.Cn1cnc2cc(CNC(=O)CCl)ccc21 -0.125
N#Cc1ccc(CNC(=O)CCl)cc1 0.228
O=C(CCl)N1CCC(c2nc3ccccc3o2)CC1 -0.0083
O=C(CCl)N1CCc2ccccc2C(O)C1 (stereo not given) 0.0553
CC(NC(=O)CCl)c1csc(-c2ccccc2)n1.Cl (stereo not given) -0.00417
Cc1c(C#N)c(NC(=O)CCl)n(Cc2ccco2)c1C -0.146
Cc1ccc(CN(CCO)C(=O)CCl)cc1 -0.141
O=C(CCl)N[C@H]1CCS(=O)(=O)c2ccccc21 -0.0992
O=C(CCl)N1CCCC1c1ccsc1 (stereo not given) -0.0486
O=C(CCl)Nc1nc(-c2cccs2)cs1 0.0647
O=C(CCl)N1CCc2[nH]c3ccccc3c2C1 -0.0163
CC1(NC(=O)CCl)CCS(=O)(=O)C1 (stereo not given) 0.0148
Cc1cc(C(=O)NC2CCN(C(=O)CCl)CC2)no1 0.0469
COc1ccc(CN(C)C(=O)CCl)cc1 -0.0998
Cl.O=C(CCl)N1CCc2ncncc2C1 -0.0201
O=C(CCl)N1CCOC(c2cccc(F)c2)C1 (stereo not given) -0.0425
Cc1ncsc1CCNC(=O)CCl 0.936
Cn1cc(CN(Cc2ccc(Cl)cc2)C(=O)CCl)cn1 -0.179
Cc1cccc(N2CCC(NC(=O)CCl)C2=O)c1 (stereo not given) -0.0421
NC(=O)C1CCCN(C(=O)CCl)C1 (stereo not given) 0.0012
CC(c1ccccc1)N(C)C(=O)CCl (stereo not given) 0.082
O=C(CCl)N1CCOC(CCc2ccccc2)C1 (stereo not given) -0.026
CC(=O)Nc1ccc(NC(=O)CCl)cc1 -0.0874
O=C(CCl)N1CC2(CCOCC2)C1 0.161
C[C@H]1CN(C(=O)CCl)CCN1C(=O)c1cnn(C)c1.Cl -0.0598
CCC1c2ccsc2CCN1C(=O)CCl (stereo not given) -0.188
O=C(CCl)N(Cc1ccsc1)C1CC1 0.054
O=C(CCl)NC1(c2ccc3c(c2)OCCO3)CCCC1 -0.172
CN(Cc1nc2ccccc2[nH]1)C(=O)CCl.Cl -0.0146
Cc1cccnc1NC(=O)C1CCN(C(=O)CCl)CC1.Cl -0.025
Cl.O=C(CCl)N1CCn2cncc2C1 -0.298
Cl.O=C(CCl)NCc1cc2c(nc1O)CCCC2 -0.023
COc1ccccc1C(C)NC(=O)CCl (stereo not given) 0.247
Cc1cnc2[nH]cc(CCNC(=O)CCl)c2c1 0.199
CNC(=O)C1(NC(=O)CCl)CCCCC1 0.00317
COc1ccc(C2CCCN2C(=O)CCl)c(OC)c1 (stereo not given) -0.524
O=C(CCl)Nc1cccc(C(=O)N2CCSCC2)c1 -0.111
CCCn1nccc1NC(=O)CCl -0.308
O=C(CCl)N1CCN(c2nc3ccccc3o2)CC1 -0.251
Cc1ccc(C)c(NC(=O)CCl)c1 -0.0407
